40 compounds from PubChem BioAssay can be followed below.

A number with no mark means an inactive call. How the calls were made is not given here.

Chain of Pantothenate synthetase (Mycobacterium tuberculosis (strain ATCC 25618 / H37Rv)) (P9WIL5 whole entry, looked up): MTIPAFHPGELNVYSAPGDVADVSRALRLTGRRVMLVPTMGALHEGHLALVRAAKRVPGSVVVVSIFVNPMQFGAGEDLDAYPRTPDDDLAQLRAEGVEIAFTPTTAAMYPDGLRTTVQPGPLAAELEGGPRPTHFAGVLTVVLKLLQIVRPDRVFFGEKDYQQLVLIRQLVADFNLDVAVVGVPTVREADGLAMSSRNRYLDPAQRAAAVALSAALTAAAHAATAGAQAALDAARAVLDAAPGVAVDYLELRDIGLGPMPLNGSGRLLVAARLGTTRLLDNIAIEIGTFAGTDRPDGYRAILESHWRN

The test concerns the target Pantothenate synthetase (Mycobacterium tuberculosis (strain ATCC 25618 / H37Rv)) (UniProt P9WIL5). The test can be described thus: Recombinant Mtb pantothenate synthetase (PanC) inhibitors, coupled enzyme, confirmatory (AID 375).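 Further: 0% = full reaction with vehicle and 100% = no enzyme background.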 Conditions: coupled enzyme assay; at 10 µM, hits give high values.
The inhibition is the share of the control response that was lost under treatment. As for `COc1cc(C(=O)NCC(=O)OCC(=O)c2ccc[nH]2)cc(OC)c1OC`, the inhibition was 2%.

`CCCn1c(N)c(C(=O)CSc2nnc(Cc3ccccc3)o2)c(=O)n(C)c1=O`: the inhibition is 2%.

In the case of `CCN=C1SC(CC(=O)Nc2ccccc2)C(=O)N1CC` (stereo not given), the inhibition was 5%.

For `CN(C)C(CNc1nnnn1-c1ccccc1)c1ccco1` (stereo not given), the inhibition is 2%.

As to `CCCCNC(=O)Cn1c(=O)n(C)c2ccccc21`, the inhibition is 0%.

Turning to `CC(=O)N1CCc2cc(S(=O)(=O)CCC(=O)N3CCN(c4ccccn4)CC3)ccc21`, the inhibition is 11%.

With `CC(=O)c1ccc(-n2nnnc2SCC(=O)N2CCc3ccccc3C2)cc1`, the inhibition is 0%.

Consider `Cn1c(SCc2nc3ccccc3c(=O)[nH]2)nnc1-c1ccco1`, for which the inhibition was 13%.

As for `O=C1CC(=O)N(Cc2cccs2)C(=O)N1`, the inhibition was 0%.

Regarding `COc1ccc(OCC(=O)N2CCN(C(=O)COc3ccc(Br)cc3)CC2)cc1`, the inhibition was 0%.

Turning to `COc1c(S(=O)(=O)n2nc(C)cc2C)ccc(Cl)c1Cl`, the inhibition was 3%.

As for `Cc1ccc(CCNC(=O)C2CCC(=O)N2C2CCCC2)cc1` (stereo not given), the inhibition was 0%.

`CCCCCCn1c(SCC(=O)OC)nc2c1c(=O)[nH]c(=O)n2C`: the inhibition is 0%.

Take `CCN1CCN(c2nc3c(c(=O)n(C)c(=O)n3C)n2CCSc2ncccn2)CC1`: the inhibition is 0%.

`Cc1cc(=O)oc2c(CN3CCN(C)CC3)c(O)c(Cl)cc12`: the inhibition is 7%.

On to `CCOC(=O)N1CCC(NC(=O)C2CCCN2C(=O)OCc2ccccc2)CC1` (stereo not given), for which the inhibition was 5%.

In the case of `CCOCCCNC(=O)C1CCCN(S(=O)(=O)CC)C1` (stereo not given), the inhibition is 0%.

Take `Cc1cc(OCC(O)CN2CCN(CCO)CC2)ccc1C(C)C` (stereo not given): the inhibition is 8%.

`Nc1nonc1N1CCCCC1`: the inhibition was 0%.

`Cc1nc2ncnn2c(N2CCC(C(=O)NC3CCCC3)CC2)c1Cc1ccccc1`: the inhibition was 1%.

`Cc1cc(C)c2c(N)c(C(=O)c3ccccc3)oc2n1`: the inhibition is 0%.

Regarding `O=C(NCCN1CCCC1)C1COc2ccccc2O1` (stereo not given), the inhibition is 3%.

`Cn1c(=O)[nH]c(=O)c2c1nc(Br)n2CCCSc1nc2ccccc2o1`: the inhibition is 0%.

For `NC(=O)CCS(=O)(=O)CCN1CCCCC1`, the inhibition is 0%.

On to `C#CCSc1nc(-c2cccs2)ccc1C#N`, for which the inhibition was 0%.

`O=C(Nc1cccc(Cl)c1)N1CCN(Cc2ccccc2)CC1`: the inhibition is 5%.

For the compound `Cc1nnc(N(C)C(=O)Cc2ccc3c(c2)OCO3)s1`, the inhibition is 0%.

For the compound `CCOc1c(C)cc2[nH]c(CCC(=O)O)nc2c1C`, the inhibition is 0%.

Regarding `Cc1cccc(OCCNC(=O)c2ncn[nH]2)c1`, the inhibition was 0%.

Consider `CCCCSc1cc(C)nc2ncnn12`, for which the inhibition was 0%.

In the case of `O=C(CCC(=O)OCCCC(F)(F)C(F)(F)F)NC1CCCCC1`, the inhibition was 0%.

On to `Cc1ccc(C(C)n2cc(C(=O)NCCN3CCN(C)CC3)nn2)cc1` (stereo not given), for which the inhibition is 0%.

For the compound `N#Cc1cnc(SCCc2ccccc2)nc1N`, the inhibition is 0%.

As to `CCC(=O)N1CCc2cc(S(=O)(=O)CCC(=O)Nc3ccc(F)c(F)c3)ccc21`, the inhibition is 0%.

On to `CC1(C)C(c2cccs2)=[N+]([O-])C2(CCCCC/C2=N\O)N1O` (stereo not given), for which the inhibition is 6%.

`CCOc1cc(C(=O)N2CCN=C2SC)cc(OCC)c1OCC`: the inhibition was 7%.

In the case of `COc1ccc(C(C)=O)c(OC(=O)c2ccc(OC)c(OC)c2)c1`, the inhibition is 0%.

Regarding `CC1CCc2c(sc(N)c2C(N)=O)C1` (stereo not given), the inhibition is 0%.

Take `Cc1ccc(NC(=O)c2ccco2)c(NC(=O)CN2C(=O)c3ccccc3C2=O)c1`: the inhibition is 7%.

`Nc1nc(SCCOc2ccccc2)n[nH]1`: the inhibition was 0%.
